Several values for one entry are separate records, joined by “and”; a condition that tells them apart may be missing. Equal values may be shown once. Activity calls are given as the source filed them. Unless noted, how the calls were made is not given here.
Tests used:
[1] = HepG2 liver cancer cell viability effects, profiling panel, resazurin fluorescence, 24 h, PK04 Diversity Set (AID 1172); conditions: higher = more signal; further: test concentration not given here
[2] = basal S. cerevisiae growth modulation, no modifier, primary screen, OD600, strain BY4716, 24 h, basal condition (AID 1173); conditions: OD600, 24 h; higher = more signal, called active from +8 up or from −8 down unless noted
[3] = MM1S myeloma cell viability, profiling panel, resazurin fluorescence, basal, 24 h, PK04 Diversity Set (AID 1174); conditions: higher = more signal, called active from +8 up or from −8 down unless noted;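 further: MM1S multiple myeloma cell line; test concentration not given here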
[4] = biological target: Dihydroorotate dehydrogenase (quinone), mitochondrial (Plasmodium falciparum (isolate 3D7)) (UniProt Q08210); test: PfDHODH enzyme inhibitors, primary screen, biochemical, C-terminal His tag, absorbance 600 nm (AID 1175); conditions: DCIP absorbance 600 nm; higher = more signal, called active from +8 up or from −8 down unless noted;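 further: recombinant parasite enzyme with a five histidine tag at its C terminus; test concentration not given here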
[5] = P. aeruginosa biofilm formation inhibitors, primary screen, strain PAO1, LB-PBS medium, absorbance 600 nm (AID 1176); further: test concentration not given here; conditions: P. aeruginosa PAO1 growth/biofilm, A600, 12 h; higher = more signal
[6] = S. cerevisiae RM11-1a growth modifiers, primary screen, strain RM11-1a, OD600, basal, 24 h (AID 1177); conditions: OD600, 24 h; higher = more signal, called active from +8 up or from −8 down unless noted;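 further: cultures grown under basal conditions with no added stressor; test concentration not given here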
[7] = E. coli acrAB mutant growth effects, primary screen, E. coli filamentation inducers, strain DRC39, OD650, 24 h (AID 1178); conditions: higher = more signal, called active from +8 up or from −8 down unless noted;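 further: growth measured as culture turbidity by optical density at 650 nm; test concentration not given here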
[8] = E. coli acrAB mutant growth effects, primary screen, E. coli filamentation inducers, strain DRC39, OD650, 48 h (AID 1179);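 further: screen aims at cell division blockers that make cells filament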; conditions: E. coli DRC39 delta-acrAB growth, higher = more signal, called active from +8 up or from −8 down unless noted
[9] = RPMI8226 myeloma cell viability, profiling panel, resazurin fluorescence, basal, 24 h, PK04 Diversity Set (AID 1180); conditions: higher = more signal; RPMI8226 viability, resazurin fluorescence, 24 h unless noted;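 further: RPMI8826 multiple myeloma cell line at 5000 cells per well; test concentration not given here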
[10] = biological target: E3 ubiquitin-protein ligase XIAP (Homo sapiens) (UniProt P98170); test: XIAP binders, primary screen, biophysical, small-molecule microarray, fluorescence 635 nm (AID 1181); conditions: small-molecule microarray binding, higher = more signal;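 further: score merges 667 nm emission and signal to noise over triplicate slides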
Chain of E3 ubiquitin-protein ligase XIAP (Homo sapiens) (P98170 whole entry, looked up): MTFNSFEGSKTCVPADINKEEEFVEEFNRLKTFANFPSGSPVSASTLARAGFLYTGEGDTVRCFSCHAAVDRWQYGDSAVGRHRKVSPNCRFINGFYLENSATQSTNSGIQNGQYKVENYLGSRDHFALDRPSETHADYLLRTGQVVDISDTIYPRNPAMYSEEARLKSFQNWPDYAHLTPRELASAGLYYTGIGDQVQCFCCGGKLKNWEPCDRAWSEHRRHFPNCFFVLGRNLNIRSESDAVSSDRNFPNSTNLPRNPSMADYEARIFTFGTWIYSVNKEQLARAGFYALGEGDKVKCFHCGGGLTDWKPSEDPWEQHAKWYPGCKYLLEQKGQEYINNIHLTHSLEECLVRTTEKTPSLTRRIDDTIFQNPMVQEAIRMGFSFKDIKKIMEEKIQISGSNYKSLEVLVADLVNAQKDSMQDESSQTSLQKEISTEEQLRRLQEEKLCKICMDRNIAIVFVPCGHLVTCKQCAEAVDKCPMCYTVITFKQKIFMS

Chain of Dihydroorotate dehydrogenase (quinone), mitochondrial (Plasmodium falciparum (isolate 3D7)) (Q08210 whole entry, looked up): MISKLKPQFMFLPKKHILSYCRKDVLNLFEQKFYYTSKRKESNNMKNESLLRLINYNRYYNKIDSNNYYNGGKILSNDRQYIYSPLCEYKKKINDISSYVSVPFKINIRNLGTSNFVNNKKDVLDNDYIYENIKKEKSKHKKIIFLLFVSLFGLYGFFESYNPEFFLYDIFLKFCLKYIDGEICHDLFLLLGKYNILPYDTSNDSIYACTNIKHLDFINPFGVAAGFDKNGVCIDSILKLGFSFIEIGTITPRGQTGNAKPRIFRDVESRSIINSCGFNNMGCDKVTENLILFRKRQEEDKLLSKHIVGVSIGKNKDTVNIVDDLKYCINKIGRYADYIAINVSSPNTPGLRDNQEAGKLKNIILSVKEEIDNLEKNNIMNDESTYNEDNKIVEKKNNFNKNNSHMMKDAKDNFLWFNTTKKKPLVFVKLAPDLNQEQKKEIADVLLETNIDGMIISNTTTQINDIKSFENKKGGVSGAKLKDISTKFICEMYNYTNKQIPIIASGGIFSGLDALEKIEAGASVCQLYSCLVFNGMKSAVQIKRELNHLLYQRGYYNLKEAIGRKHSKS

Compound	z-score [1]	z-score [2]	z-score [3]	composite z-score [4]	z-score [5]	z-score [6]	z-score [7]	z-score [8]	z-score [9]	composite z-score [10]
CC1N(P(=O)(c2ccccc2)c2ccccc2)CC(O)(c2ccccc2)CC12CC2 (stereo not given)	-0.964 and 0.138	2.47 (inactive) and 0.135 (inactive)	-1.13 (inactive) and -0.22 (inactive)	0.296 (inactive) and -0.264 (inactive)	0.495 (inactive) and 0.178 (inactive)	1.23 (inactive) and -0.154 (inactive)	-0.611 (inactive) and -0.406 (inactive)	0.0506 (inactive) and -0.0402 (inactive)	-1.54 and 0.553	-0.193 and -0.25
COC(=O)[C@@]1(Cc2ccccc2)[C@H]2c3cc(C(=O)N(C)C)n(C)c3C[C@H]2CN1C(=O)c1ccccc1	-0.0935	0.658 (inactive)	-0.923 (inactive)	-0.105 (inactive)	-0.222 (inactive)	0.299 (inactive)	0.0242 (inactive)	0.0618 (inactive)	-0.0721	0.071
CCOC(=O)[C@H]1CC=C2C(=O)Oc3ccccc3[C@@H]21	0.867	-10.4 (active)	-0.848 (inactive)	0.188 (inactive)	0.381 (inactive)	-1.43 (inactive)	-0.475 (inactive)	-1.11 (inactive)	-0.575	-0.0727
C=C(CC1(C(C)NP(=O)(c2ccccc2)c2ccccc2)CC1)c1ccccc1 (stereo not given)	0.901	-16.1 (active)	0.794 (inactive)	-0.626 (inactive)	1.38 (inactive)	-16 (active)	-0.628 (inactive)	-0.645 (inactive)	2	0.525
COc1cc2c(cc1O)C=[N+](C)CC2	-0.365	0.248 (inactive)	-0.765 (inactive)	-1.7 (inactive)	0.158 (inactive)	-0.756 (inactive)	0.313 (inactive)	1.42 (inactive)	-0.383	0.0613
C=C(CC1(CNP(=O)(c2ccccc2)c2ccccc2)CC1)c1ccccc1	-0.101	0.736 (inactive)	-0.342 (inactive)	0.271 (inactive)	0.0944 (inactive)	0.389 (inactive)	-0.174 (inactive)	0.249 (inactive)	-0.34	-0.177
c1ccc(-c2cc3c(nc2-c2ccccc2)CCNC3)cc1	0.469	-0.0743 (inactive)	0.526 (inactive)	1.07 (inactive)	-0.0933 (inactive)	1.36 (inactive)	0.306 (inactive)	-0.29 (inactive)	0.938	-0.0344
C[C@H]1O[C@H]2C3=C(C(=O)[C@@H]4O[C@@H]4[C@@H]3O)[C@@H]1[C@@H]1[C@@H](C)OC=C3[C@@H](O)[C@H]4O[C@H]4C(=O)[C@]312	-0.85	-0.92 (inactive)	-1.92 (inactive)	-1.59 (inactive)	0.629 (inactive)	-0.839 (inactive)	0.215 (inactive)	-0.115 (inactive)	-0.416	-0.136
OCc1ccc(C2=CC(c3cccs3)N(Cc3cccc(OC(F)(F)F)c3)CC2)cc1 (stereo not given)	-0.0049	-1.22 (inactive)	-0.126 (inactive)	-4.15 (inactive)	-0.223 (inactive)	-0.449 (inactive)	0.301 (inactive)	-0.544 (inactive)	0.341	-0.192
CCOC(=O)[C@H]1CC=C2C(=O)Oc3ccc(Br)cc3[C@@H]21	0.328	-17 (active)	-0.595 (inactive)	-0.89 (inactive)	0.477 (inactive)	-14 (active)	-0.936 (inactive)	-0.568 (inactive)	-0.0544	0.355
CCCC=C(CCC)[C@@H](NP(=O)(c1ccccc1)c1ccccc1)c1ccccc1	2.47	1.4 (inactive)	1.16 (inactive)	0.0585 (inactive)	0.0944 (inactive)	-0.903 (inactive)	-0.486 (inactive)	-0.236 (inactive)	1.3	0.0205
COC(=O)NCC=Cc1nc(CCC=CC(=O)O[C@H]2CC3CC(=O)O[C@@H](C=CCC(C)C)C[C@@H]4CC[C@H](C)[C@@H](C[C@@H](OC)C[C@H](C2)O3)O4)co1	-1.05	-1.03 (inactive)	-2.04 (inactive)	-0.646 (inactive)	0.168 (inactive)	-0.659 (inactive)	0.523 (inactive)	0.666 (inactive)	-1.95	-0.102
COC(=O)[C@@]1(Cc2ccc(F)cc2)[C@H]2c3cc(C(=O)N(C)C)[nH]c3C[C@H]2CN1C(=O)c1ccccc1	-1.3	1.11 [setting not given] (inactive)	-0.811 [setting not given] (inactive)	0.25 [setting not given] (inactive)	0.191 (inactive)	1.09 [setting not given] (inactive)	-0.119 [setting not given] (inactive)	0.169 [E. coli growth] (inactive)	-0.487 [setting not given]	0.0546
COc1cc2c(cc1O)C(C)N(C)CC2 (stereo not given)	-0.454	-0.709 (inactive)	0.412 (inactive)	-3.68 (inactive)	-0.227 (inactive)	-0.448 (inactive)	0.516 (inactive)	-0.385 (inactive)	0.566	-0.184
CCCc1cc2c(n1Cc1ccco1)C(C)C1CN(C(=O)c3ccccc3)C(C)(C(=O)OC)C21 (stereo not given)	-1.24	-0.0767 (inactive)	-1.85 (inactive)	-0.455 (inactive)	1.9 (inactive)	0.264 (inactive)	-1.25 (inactive)	-0.951 (inactive)	-1.3	0.471
CCCC[C@@H]1C[C@H]1[C@@H](NP(=O)(c1ccccc1)c1ccccc1)c1ccc(Cl)cc1	1.46	-1.14 (inactive)	0.105 (inactive)	-0.717 (inactive)	0.122 (inactive)	-0.357 (inactive)	-0.429 (inactive)	-0.363 (inactive)	-0.0326	0.0077

— PubChem BioAssay
